# Test results published in the supplement of paper PMC8728848.
# This excerpt belongs to a sample that is enriched for the strongest signals.
# B1: DCIR1 (Mus musculus), Q9QZ15 (protein)
# chain: MASEITYAEVKFKNESNSLHTYSESPAAPREKPIRDLRKPGSPSLLLTSLMLLLLLLAITFLVAFIIYFQKYSQLLEEKKAAKNIMHNELNCTKSVSPMEDKVWSCCPKDWRLFGSHCYLVPTVSSSASWNKSEENCSRMGAHLVVIQSQEEQDFITGILDTHAAYFIGLWDTGHRQWQWVDQTPYEESITFWHNGEPSSGNEKCATIIYRWKTGWGWNDISCSLKQKSVCQMKKINL
# Assays:
# Experiment in all cases: glycan array binding signal (z-score within array); higher = stronger binding
# Conditions in all cases: glycan notation: IUPAC condensed, linker removed
# Gal3S6S(b1-4)GlcNAc = target: Gal3S6S(b1-4)GlcNAc
# Method in brief: (§1)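 From the Consortium for Functional Glycomics database, 3228 arrays were curated, keeping only those whose protein sequence was available. Binding is given as a within-array Z-score averaged across arrays sharing a protein sequence and across linkers. Negative Z-scores can be read as non-binding.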
# Gal6P(b1-4)GlcNAc = target: Gal6P(b1-4)GlcNAc
# Method in brief: as §1
# GalNAc(a1-3)GalNAc = target: GalNAc(a1-3)GalNAc
# Method in brief: as §1
# [1] = target: GalNAc(a1-3)GalNAc(b1-3)Gal(a1-4)Gal(b1-4)GlcNAc
# Method in brief: as §1
# [2] = target: GlcNAc(b1-2)[GlcNAc(b1-4)]Man(a1-3)[GlcNAc(b1-4)][GlcNAc(b1-2)Man(a1-6)]Man(b1-4)GlcNAc(b1-4)GlcNAc
# Method in brief: as §1
# [3] = target: GlcNAc(b1-3)Gal(b1-4)GlcNAc(b1-6)[GlcNAc(b1-3)Gal(b1-3)]GalNAc
# Method in brief: as §1
# [4] = target: Kdn(a2-3)Gal(b1-4)[Fuc(a1-3)]GlcNAc
# Method in brief: as §1
# [5] = target: Man(a1-2)Man(a1-2)Man(a1-3)Man
# Method in brief: as §1
# [6] = target: Man(a1-2)Man(a1-2)Man(a1-6)[Man(a1-3)]Man
# Method in brief: as §1
# [7] = target: Man(a1-3)[Man(a1-6)]Man(a1-6)[Man(a1-3)]Man
# Method in brief: as §1
# [8] = target: Neu5Ac(a2-3)Gal(b1-3)GlcNAc(b1-6)GalNAc
# Method in brief: as §1
# [9] = target: Neu5Ac(a2-3)Gal(b1-4)GlcNAc(b1-2)[Neu5Ac(a2-3)Gal(b1-4)GlcNAc(b1-4)]Man(a1-3)[GlcNAc(b1-4)][Neu5Ac(a2-3)Gal(b1-4)GlcNAc(b1-2)[Neu5Ac(a2-3)Gal(b1-4)GlcNAc(b1-6)]Man(a1-6)]Man(b1-4)GlcNAc(b1-4)GlcNAc
# Method in brief: as §1
# [10] = target: Neu5Ac(a2-3)Gal(b1-4)GlcNAc(b1-2)[Neu5Ac(a2-3)Gal(b1-4)GlcNAc(b1-6)]Man(a1-6)[Neu5Ac(a2-3)Gal(b1-4)GlcNAc(b1-2)Man(a1-3)]Man(b1-4)GlcNAc(b1-4)GlcNAc
# Method in brief: as §1
# [11] = target: Neu5Ac(a2-3)Gal(b1-4)GlcNAc(b1-3)Gal(b1-4)GlcNAc(b1-3)Gal(b1-4)GlcNAc
# Method in brief: as §1
# [12] = target: Neu5Ac(a2-3)Gal(b1-4)GlcNAc(b1-3)Gal(b1-4)GlcNAc(b1-3)[Neu5Ac(a2-3)Gal(b1-4)GlcNAc(b1-3)Gal(b1-4)GlcNAc(b1-6)]GalNAc
# Method in brief: as §1
# [13] = target: Neu5Ac(a2-3)Gal(b1-4)GlcNAc6S
# Method in brief: as §1
# [14] = target: Neu5Ac(a2-3)Gal(b1-4)[Fuc(a1-3)]GlcNAc6S
# Method in brief: as §1
# [15] = target: Neu5Ac(a2-6)Gal(b1-4)GlcNAc(b1-2)Man(a1-3)[Neu5Ac(a2-6)Gal(b1-4)GlcNAc(b1-2)Man(a1-6)]Man(b1-4)GlcNAc(b1-4)GlcNAc
# Method in brief: as §1
# [16] = target: Neu5Ac(a2-6)Gal(b1-4)GlcNAc(b1-2)Man(a1-6)[Gal(b1-4)GlcNAc(b1-2)Man(a1-3)]Man(b1-4)GlcNAc(b1-4)GlcNAc
# Method in brief: as §1
# [17] = target: Neu5Ac(a2-6)Gal(b1-4)GlcNAc(b1-2)Man(a1-6)[GlcNAc(b1-2)Man(a1-3)]Man(b1-4)GlcNAc(b1-4)GlcNAc
# Method in brief: as §1
# [18] = target: Neu5Ac(a2-6)Gal(b1-4)GlcNAc(b1-2)[Neu5Ac(a2-6)Gal(b1-4)GlcNAc(b1-4)]Man(a1-3)[GlcNAc(b1-4)][Neu5Ac(a2-6)Gal(b1-4)GlcNAc(b1-2)[Neu5Ac(a2-6)Gal(b1-4)GlcNAc(b1-6)]Man(a1-6)]Man(b1-4)GlcNAc(b1-4)GlcNAc
# Method in brief: as §1
# Neu5Ac(a2-6)GalNAc = target: Neu5Ac(a2-6)GalNAc
# Method in brief: as §1
# [19] = target: Neu5Ac(a2-6)GalNAc(b1-4)GlcNAc
# Method in brief: as §1
# [20] = target: Neu5Ac(a2-6)GalNAc(b1-4)GlcNAc6S
# Method in brief: as §1
# [21] = target: Neu5Ac(a2-8)Neu5Ac(a2-3)Gal(b1-4)GlcNAc
# Method in brief: as §1
# [22] = target: Neu5Ac(a2-8)Neu5Ac(a2-8)Neu5Ac(a2-3)[Gal(b1-3)GalNAc(b1-4)]Gal(b1-4)Glc
# Method in brief: as §1
# [23] = target: Neu5Gc(a2-3)Gal(b1-4)GlcNAc
# Method in brief: as §1
# [24] = target: Neu5Gc(a2-8)Neu5Ac(a2-3)Gal(b1-4)GlcNAc
# Method in brief: as §1
# [25] = target: Neu5Gc(a2-8)Neu5Gc(a2-6)Gal(b1-4)GlcNAc
# Method in brief: as §1
binder,measurement,setting,value
B1,glycan array binding signal (z-score),Gal3S6S(b1-4)GlcNAc,0.218
same,glycan array binding signal (z-score),Gal6P(b1-4)GlcNAc,-0.489
same,glycan array binding signal (z-score),GalNAc(a1-3)GalNAc,-0.78
same,glycan array binding signal (z-score),[1],2.31
same,glycan array binding signal (z-score),[2],-0.101
same,glycan array binding signal (z-score),[3],-0.947
same,glycan array binding signal (z-score),[4],2.92
same,glycan array binding signal (z-score),[5],-0.962
same,glycan array binding signal (z-score),[6],4.44
same,glycan array binding signal (z-score),[7],0.267
same,glycan array binding signal (z-score),[8],0.265
same,glycan array binding signal (z-score),[9],-0.887
same,glycan array binding signal (z-score),[10],0.375
same,glycan array binding signal (z-score),[11],-0.844
same,glycan array binding signal (z-score),[12],1.36
same,glycan array binding signal (z-score),[13],0.145
same,glycan array binding signal (z-score),[14],-0.532
same,glycan array binding signal (z-score),[15],-0.079
same,glycan array binding signal (z-score),[16],-0.16
same,glycan array binding signal (z-score),[17],2.04
same,glycan array binding signal (z-score),[18],-0.823
same,glycan array binding signal (z-score),Neu5Ac(a2-6)GalNAc,2.86
same,glycan array binding signal (z-score),[19],-0.517
same,glycan array binding signal (z-score),[20],-0.058
same,glycan array binding signal (z-score),[21],-1.1
same,glycan array binding signal (z-score),[22],2.88
same,glycan array binding signal (z-score),[23],-0.678
same,glycan array binding signal (z-score),[24],-1.04
same,glycan array binding signal (z-score),[25],-0.802
